For 30 compounds, Inhibition results are on record in ChEMBL document CHEMBL1157539, “Thousands of chemical starting points for antimalarial lead identification” (Nature, 2010).

One may read the Inhibition as how much of the control response was suppressed. A high value points to a strong effect.

Assay type in all cases: functional
In experiment [1] the test system is Plasmodium falciparum. Kind of experiment: GSK_TCMDC: Inhibition of Plasmodium falciparum 3D7 in whole red blood cells, using parasite LDH activity as an index of growth. Test compounds present at 2uM.
Experiment [2] has as its system Plasmodium falciparum. Kind of experiment: GSK_TCMDC: Inhibition of Plasmodium falciparum Dd2 in whole red blood cells, using parasite LDH activity as an index of growth. Test compounds present at 2uM.
For experiment [3], the system named is HepG2. Kind of experiment: GSK_TCMDC: Percent inhibition of human HepG2 cell line. Test compounds present at 10uM.

`COC(=O)c1ccc(-c2ccc(C(=O)NCC3CCN(c4nc(N)c5cc(OC)c(OC)cc5n4)CC3)cc2)cc1`: the Inhibition turned out to be 98% in experiment [1], 100% in experiment [2] and 53% in experiment [3].
On the same counts, the results for `CCCN(CCC)C(=O)c1cc(-c2cccc(C)c2)nc2ccccc12` are 86%, 59% and 17%.
Consider `COCCOC(=O)C(=O)c1c(-c2ccccc2)c(-c2ccc(OC)c(OC)c2)c2c3cc(OC)c(OC)cc3ccn12`, for which the Inhibition amounted to 100% in experiment [1], 100% in experiment [2] and 4% in experiment [3].
As to `NCCO.O=C(Nc1ccc([N+](=O)[O-])cc1Cl)c1cc(Br)cc(Cc2ccccc2)c1O`, the Inhibition is reported as 84% in experiment [1], 96% in experiment [2] and 75% in experiment [3].
Regarding `CN(CCNCc1ccc(-c2cccc(-c3nc4ccccc4[nH]3)c2)cc1)S(C)(=O)=O.O=C(O)C(F)(F)F`, the Inhibition in experiment [1] is given as 100%; in experiment [2], 29%; in experiment [3] it was 9%.
Consider `Cl.O=C(NC1CCC(CCN2CCc3ccc(-c4cnccn4)cc3CC2)CC1)c1cccc(-n2cccn2)c1` (stereo not given), for which the Inhibition was 93% in experiment [1], 1% in experiment [2] and 23% in experiment [3].
Take `Clc1cc(Cl)cc(Nc2ccnc(Nc3cc(Cl)cc(Cl)c3)n2)c1`: the Inhibition was 99% in experiment [1], 73% in experiment [2] and 11% in experiment [3].
Consider `CN1CCCN(Cc2cccc(-c3cccc(NC(=O)c4ccc(C#N)cc4)c3)c2)CC1.O=C(O)C(F)(F)F`, for which the Inhibition in experiment [1] is listed as 89%; in experiment [2], 4%; in experiment [3], 7%.
Turning to `Cc1cc(CNCCCCCCNCc2ccc(Cl)cc2)ccc1O`, the figures for the Inhibition in experiment [1], in experiment [2] and in experiment [3] were 96%, 0% and 23%, respectively.
For `CN1CCC(NCc2ccc(-c3ccc(S(=O)(=O)NC4CCC4)s3)cc2)CC1.O=C(O)C(F)(F)F`, the Inhibition in experiment [1] is 92%; in experiment [2], 31%; in experiment [3], 31%.
`N=C(N)Nc1nc(-c2cccc(NC(=O)NCc3ccc(OC(F)(F)F)cc3)c2)cs1`: the Inhibition in experiment [1] came out at 100%; in experiment [2] it was 26%; in experiment [3], 0%.
With `CCOC(=O)c1cccc(NC(=O)Nc2cc(C)nc3ccccc23)c1`, the figures for the Inhibition in experiment [1], in experiment [2] and in experiment [3] were 100%, 90% and 14%, respectively.
`COc1ccc(CNC(=O)c2cnc3c(O)cccc3c2Nc2cccc(NC(=O)c3ccc(Cl)c([N+](=O)[O-])c3)c2)cc1.O=C(O)C(F)(F)F`: the results for the Inhibition in experiment [1], in experiment [2] and in experiment [3] were 86%, 21% and 48%, respectively.
Regarding `COc1cc(C(=O)NC2CCN(Cc3ccccc3)CC2)ccc1-c1nc2c(Cl)cc(C(F)(F)F)cc2[nH]1`, the Inhibition in experiment [1] turned out to be 100%; in experiment [2] it was 56%; in experiment [3], 7%.
With `COc1cc2nc(N3CCC(CNC(=O)c4cc5ccccc5s4)CC3)nc(N)c2cc1OC`, the Inhibition in experiment [1] came to 100%; in experiment [2] it was 100%; in experiment [3], 8%.
`Cc1ccc(C2CCN(CCCCNC(=O)c3ccc(NC(=O)c4ccc(Cl)cc4)cc3)CC2)c(OCC2CC2)c1.Cl`: the Inhibition in experiment [1] was determined as 100%; in experiment [2], 95%; in experiment [3] it was 63%.
On to `Cn1c(CN2CCC(N3CCc4cc(NC(=O)c5ccco5)ccc43)C2)cc2ccccc21` (stereo not given), for which the Inhibition in experiment [1] came out at 91%; in experiment [2] it was 92%; in experiment [3], 0%.
`O=C(/C=C/c1ccc(Cl)c(Cl)c1)NCCCCCN1CCC(NC(=O)Nc2cc(F)cc(F)c2)CC1`: the Inhibition came to 100% in experiment [1], 6% in experiment [2] and 80% in experiment [3].
Consider `CCOc1cc(C)ccc1C1CCN(CCCCNC(=O)c2nc(-c3ccc(C(F)(F)F)cc3)[nH]c2C)CC1.Cl`, for which the Inhibition in experiment [1] was 100%; in experiment [2] it was 98%; in experiment [3], 30%.
For the compound `CC(C)(C)NCCN(Cc1ccc(-c2ccc(C(F)(F)F)cc2)cc1)C(=O)Cn1c(CCc2cccc(F)c2F)nc(=O)c2ccccc21`, the Inhibition in experiment [1] is 99%; in experiment [2], 68%; in experiment [3], 46%.
On the same counts, the results for `O=C(/C=C/c1ccc(Cl)c(Cl)c1)N1CCC(C(O)CN2CCC(c3c[nH]c4ccccc34)CC2)CC1.O=C(O)C(F)(F)F` (stereo not given) are 99%, 46% and 14%.
As to `CCN(CCCN1CCCCC1)c1nc(C)cc(Nc2ccc(Cl)cc2)n1`, the Inhibition in experiment [1] worked out at 98%; in experiment [2] it was 92%; in experiment [3], 30%.
On to `CC(C)NCc1ccc(-c2ccc(NC(=O)c3cccc(C#N)c3)cc2)cc1.O=C(O)C(F)(F)F`, for which the Inhibition in experiment [1] is reported as 99%; in experiment [2], 77%; in experiment [3], 40%.
With `CCN1CCc2nc3ccccc3c(C(=O)Nc3ccc(C#N)cc3)c2C1`, the figures for the Inhibition in experiment [1], in experiment [2] and in experiment [3] were 99%, 72% and 24%, respectively.
As for `CCCc1cc(Cc2cnc(N)nc2N)cc(CCC)c1OCCCC(=O)OCC`, the Inhibition in experiment [1] worked out at 94%; in experiment [2], 0%; in experiment [3] it was 0%.
`CCC(C)C#Cc1c(C)nc(N)nc1N` (stereo not given): the figures for the Inhibition in experiment [1], in experiment [2] and in experiment [3] were 96%, 0% and 53%, respectively.
With `CC(C)C[C@H](NC(=O)c1ccc(OCCN2CCOCC2)cc1)C(=O)N[C@H](/C=N/NC(=O)OC(C)(C)C)CCc1ccccc1`, the Inhibition in experiment [1] turned out to be 96%; in experiment [2], 87%; in experiment [3] it was 8%.
In the case of `CO/C(=C\C=C\c1cc2cc(Cl)c(Cl)cc2[nH]1)C(=O)NC1CC2CCCC(C1)N2C` (stereo not given), the results for the Inhibition in experiment [1], in experiment [2] and in experiment [3] were 93%, 51% and 42%, respectively.
Take `C[C@H](Cc1ccc(OCCCCCCOc2ccc(C[C@@H](C)NC(=O)[C@H](O)c3cccc(Cl)c3)cc2)cc1)NC[C@H](O)c1cccc(Cl)c1`: the results for the Inhibition in experiment [1], in experiment [2] and in experiment [3] were 99%, 99% and 39%, respectively.
Consider `CCOC(=O)c1ccc(NC(=O)N[C@@H](Cc2ccccc2)C(=O)NC2CCN(Cc3ccc(O)c(OC)c3)C2)cc1` (stereo not given in full), for which the Inhibition in experiment [1] is recorded as 88%; in experiment [2], 0%; in experiment [3] it was 0%.
